Measured values published in PubChem BioAssay (NCATS).
Records with an inconclusive call do not appear. Unmarked numbers belong to inactive results. Active and inactive are the calls of the source. Calls follow the shape of the dose curve; as a rule, active = well fitted inhibition curve with a large enough effect; inconclusive = small, poorly fitted or top-dose-only effect; inactive = flat fitted curve, though single readings scatter.

Experiments:
[1] = system: CRL-7250; assay: Cytotoxic Profiling of Annotated Libraries Using Quantitative High-Throughput Screening (AID 1296008); conditions: Five cell lines viability, CellTiter-Glo ATP luminescence, 48-72 h; max response: stronger effect = lower value; also: nearly all actives have a fitted effect of over 60% in size
Summary of the method: (§1)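 Compounds were pin-transferred onto cells and incubated 48 or 72 hr at 37 degree Celsius, 95% humidity. CellTiter-Glo was added, plates sat 10 min at room temperature, then ATP-coupled luminescence was imaged as the viability read-out.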

[2] = system: HEK293; assay: as above; conditions: Five cell lines viability, CellTiter-Glo ATP luminescence, 48-72 h; max response: stronger effect = lower value
Summary of the method: as §1
% is scaled to controls: 0 for no effect and ±100 for the full control effect; potency is read from the fitted curve at half-maximal effect.

## CCC(C)C(=O)O[C@H]1CCC=C2C=C[C@H](C)[C@H](CC[C@@H](O)C[C@@H](O)CC(=O)O)[C@H]21 (stereo partly specified)
[1]
  Potency: 7.96 µM (active)
[2]
  max response: 0.832%

## C[C@@H]1C(=O)O[C@H]2[C@@H](O)C34[C@H]5C[C@@H](C(C)(C)C)C36[C@@H](OC(=O)[C@@H]6O)O[C@@]4(C(=O)O5)[C@@]12O (stereo partly specified)
[1]
  max response: -0.587%
[2]
  max response: -1.43%

## CC(=O)N[C@H]1[C@H](O[C@H]2CC[C@@]3(C)C(CC[C@]4(C)C3CC=C3[C@@H]5CC(C)(C)CC[C@]5(C(=O)OC5OCC(O)C(O)C5O)CC[C@]34C)C2(C)C)O[C@H](COC2OC(C)C(O)C(OC3OC(C)C(O)C(O)C3O)C2O)[C@@H](O)[C@@H]1O (stereo partly specified)
[1]
  max response: -6.06%
[2]
  max response: -2.57%

## CC1(C)CC2C(O)c3cocc3CC(C)(O)C2C1 (stereo unspecified)
[1]
  max response: 0.847%
[2]
  max response: 3.14%

## Cc1cnc(NC(=O)Nc2cc(Br)c(C)cc2OCC2CNCCO2)cn1 (stereo unspecified)
[1]
  Potency: 13 µM (active)
[2]
  Potency: 1.3 µM (active)

## C=C1CCC2C(C)(C)CCC[C@]2(C)[C@H]1C/C=C(\CO)C(=O)C(=O)O (stereo partly specified)
[1]
  max response: -8.85%
[2]
  max response: 1.79%

## COC(=O)c1cc(OC)c(O[C@@H]2O[C@@H](C)[C@H](O)[C@@H](O)[C@H]2O)c(OC)c1
[1]
  outcome: inactive
[2]
  max response: -6.73%

## COc1cc2c(cc1O)[C@H](c1ccc(O[C@@H]3O[C@H](CO)[C@@H](O)[C@H](O)[C@H]3O)c(OC)c1)[C@@H](CO)[C@](O)(CO)C2
[1]
  max response: 4.77%
[2]
  max response: 2.27%

## CC(C)=CCCC1(C)C=Cc2c(c(C)cc3c2[nH]c2ccccc23)O1 (stereo unspecified)
[1]
  max response: -19.1%
[2]
  max response: -24.1%

## O=C(O)[C@@H]1C[C@H]2C[C@@H](CCc3nn[nH]n3)CC[C@H]2CN1
[1]
  max response: 0.564%
[2]
  max response: 1.79%

## COc1ccc(C(O)C(C)OC2OC(CO)C(O)C(O)C2O)cc1 (stereo unspecified)
[1]
  max response: -9.11%
[2]
  max response: 0.525%

## CCC(=O)O[C@H]1C(C)(C)[C@H]([C@@H](O)C(=O)OC)[C@]2(C)C(=O)[C@@]1(O)[C@H]1O[C@]13C1CC(=O)O[C@@H](c4ccoc4)[C@]1(C)CCC32 (stereo partly specified)
[1]
  max response: 0.287%
[2]
  max response: -1.59%

## O=C(CCc1nnc2n(Cc3ccc(Cl)cc3)c(=O)c3ccccc3n12)NCCC1=CCCCC1
[1]
  max response: -19.2%
[2]
  max response: -12.9%

## OC[C@@]1(O)CO[C@@H](OC[C@H]2O[C@@H](Oc3c[nH]c4ccccc34)[C@H](O)[C@@H](O)[C@@H]2O)[C@@H]1O
[1]
  max response: -23.1%
[2]
  max response: -21.5%

## CC1(C)CCC2(C(=O)OC3OC(CO)C(O)C(O)C3O)CCC3(C)C(=CCC4C5(C)CCC(O)C(C)(C(=O)O)C5CCC43C)C2C1O (stereo unspecified)
[1]
  max response: 3.57%
[2]
  max response: 4.09%

## C/C=C(\C)C(=O)O[C@@H]1CC2[C@@H](CC=C3C[C@@H](O[C@H]4C[C@H](OC)[C@H](O[C@H]5C[C@H](OC)[C@H](O[C@@H]6O[C@H](C)[C@@H](O[C@H]7C[C@H](OC)[C@H](O[C@@H]8O[C@H](CO)[C@@H](O)[C@H](O)[C@H]8O)[C@@H](C)O7)[C@H](OC)[C@H]6O)[C@@H](C)O5)[C@@H](C)O4)CC[C@@]32C)[C@@]2(O)CC[C@H](C(C)=O)[C@@]12C (stereo partly specified)
[1]
  max response: 3.18%
[2]
  max response: -3.44%

## CC12CCC3c4ccc(OC5OC(C(=O)O)C(O)C(O)C5O)cc4CCC3C1CCC2O (stereo unspecified)
[1]
  outcome: inactive
[2]
  max response: 3.31%

## C#CCN(Cc1cc2c(=O)n(C)c(CN3CCN(C)CC3)nc2cc1Cl)c1ccc(C(=O)NCc2cccnc2)cc1
[1]
  Potency: 0.0082 µM (active)
[2]
  max response: -130%

## c1ccc(-c2csc(N3CCOCC3)n2)cc1
[1]
  max response: 1.19%
[2]
  outcome: inactive

## C=C1C(=O)OC2C1CCC(=C)C1CC(OC(C)=O)C(=C)C12 (stereo unspecified)
[1]
  Potency: 18.4 µM (active)
[2]
  Potency: 11.6 µM (active)

## O=C(OC[C@H]1O[C@H](O[C@]2(CO)O[C@H](CO)[C@@H](O)[C@@H]2O)[C@H](O)[C@@H](O)[C@@H]1O)c1ccccc1
[1]
  max response: -1.41%
[2]
  max response: 1.14%

## C[C@@]12CC[C@@H]3[C@@](CC[C@H]4[C@@]3(C)CCC[C@@]4(C)C(=O)O)(CC1=O)C2
[1]
  max response: -4.96%
[2]
  max response: -6.36%

## CC#CC(=O)N1CCC[C@H]1c1nc(-c2ccc(C(=O)Nc3ccccn3)cc2)c2c(N)nccn12
[1]
  max response: -4.15%
[2]
  max response: -0.695%
